From PubChem BioAssay (NCI)
The panel holds about 79,000 compounds, 15% with a hit somewhere; the sample as a whole holds those more often. Activity calls are given as the source filed them. Cut-off read from the data, not from the text of the source: active = growth inhibition above about 70%; inactive = the rest.

Legend:
[1] = NCI Yeast Anticancer Drug Screen. Data for the rad52 strain (AID 147);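 note: 0% = growth of vehicle-treated control cultures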; conditions: S. cerevisiae rad52 mutant growth inhibition, active compounds read high
Outline: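 Vehicle-treated cultures served as the reference for growth inhibition of compound-exposed yeast bearing a DNA repair mutation.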

[2] = NCI Yeast Anticancer Drug Screen. Data for the wt1 strain (AID 149);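 note: 0% = growth of vehicle-treated wt1 cultures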; conditions: S. cerevisiae wt1 strain (SPY 50644) growth inhibition, active compounds read high
Outline: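 Using yeast strain wt1, compound-induced growth inhibition was determined against vehicle-treated cultures.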

[3] = NCI Yeast Anticancer Drug Screen. Data for the mgt1 strain (AID 153); conditions: S. cerevisiae mgt1 mutant growth inhibition, active compounds read high
Outline: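 mgt1 strain exposed; growth vs vehicle control recorded as inhibition.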

[4] = NCI Yeast Anticancer Drug Screen. Data for the rad50 strain (AID 155);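 note: 0% = growth of vehicle-only cultures of the same strain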; conditions: S. cerevisiae rad50 strain growth inhibition, active compounds read high
Outline: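 Relative growth inhibition (compound vs vehicle) was measured in yeast with a defined repair-gene alteration.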

[5] = NCI Yeast Anticancer Drug Screen. Data for the mec2-1 strain (AID 157); conditions: S. cerevisiae mec2-1 strain, active compounds read high
Outline: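 Vehicle-treated cultures served as reference for growth inhibition of compound-exposed mec2-1 yeast.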

[6] = NCI Yeast Anticancer Drug Screen. Data for the rad14 strain (AID 159);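 note: 0% = growth of vehicle-treated control cultures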; conditions: S. cerevisiae rad14 strain growth inhibition, active compounds read high
Outline: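 Screen for anticancer potential: a yeast strain altered in DNA damage repair is grown with compound, and reduced growth is quantified against vehicle controls.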

[7] = NCI Yeast Anticancer Drug Screen. Data for the sgs1 mgt1 strain (AID 161);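 note: 0% = growth of cultures given vehicle only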; conditions: S. cerevisiae sgs1 mgt1 strain, active compounds read high
Outline: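 Read-out: growth inhibition vs vehicle controls. Cells: mutant yeast strain deficient in DNA damage repair.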

[8] = NCI Yeast Anticancer Drug Screen. Data for the CLN2oe strain (AID 163);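 note: 0% = growth of vehicle-only control cultures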; conditions: S. cerevisiae CLN2oe strain, active compounds read high
Outline: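 Inhibition relative to vehicle-treated yeast is reported. Cells: strain with genetic alteration in cell-cycle control, grown with compound.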

[9] = NCI Yeast Anticancer Drug Screen. Data for the cln2 rad14 strain (AID 165);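 note: 0% = growth equal to vehicle treated cultures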; conditions: S. cerevisiae cln2 rad14 strain, active compounds read high
Outline: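 Each compound was tested on cln2 rad14 yeast. Inhibition of growth was calculated against vehicle-exposed controls.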

[10] = NCI Yeast Anticancer Drug Screen. Data for the bub3 strain (AID 167); conditions: S. cerevisiae bub3 mutant strain, active compounds read high
Outline: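 Screening used yeast with an engineered genetic alteration affecting cell cycle control. Compound-exposed cultures were compared with vehicle cultures, and reduced growth was taken as inhibition.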

[11] = NCI Yeast Anticancer Drug Screen. Data for the wt2 strain (AID 169);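 note: 0% = growth of vehicle-treated yeast cultures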; conditions: S. cerevisiae wt2 strain growth inhibition, active compounds read high
Outline: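 Inhibition of yeast growth was determined after compound treatment, normalised to controls receiving only vehicle.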

[12] = NCI Yeast Anticancer Drug Screen. Data for the mlh1 strain (AID 171);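 note: 0% = growth of vehicle-treated control cultures of the same strain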; conditions: S. cerevisiae mlh1 strain growth inhibition, active compounds read high
Outline: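 Vehicle-normalised growth inhibition of a repair- or checkpoint-altered yeast strain following compound treatment.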

[13] = NCI Yeast Anticancer Drug Screen. Data for the sgs1 strain (AID 173);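 note: 0% = growth of vehicle-only control cultures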; conditions: S. cerevisiae sgs1 mutant, active compounds read high
Outline: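 Screen format: yeast with repair or checkpoint alterations, compound exposure, growth read relative to vehicle.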

[14] = NCI Yeast Anticancer Drug Screen. Data for the mlh1 rad18 strain (AID 175); conditions: S. cerevisiae mlh1 rad18 strain growth inhibition, active compounds read high
Outline: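 Vehicle-treated cultures served as the reference for growth inhibition in a yeast strain carrying DNA damage repair alterations exposed to each compound.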

[15] = NCI Yeast Anticancer Drug Screen. Data for the rad18 strain (AID 177); conditions: S. cerevisiae rad18 mutant growth inhibition, active compounds read high
Outline: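 Test articles were incubated with altered yeast defective in DNA damage repair. Results are given as inhibition of growth versus vehicle.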

[16] = at 5.0 µM (retest, dose inferred, filed as 0.5)
[17] = at 50.0 µM (retest, dose inferred, filed as 5.0)

Measured: growth inhibition

CC(C)/C(Cl)=N\OC(=O)Nc1ccc(F)cc1
inactive: [1]; at 1.2 µM 3% | [1]; at 3.7 µM 6% | [1]; at 11.0 µM 11% | [1]; at 33.0 µM 20% | [2]; at 1.2 µM 2% | [2]; at 3.7 µM -1% | [2]; at 11.0 µM -3% | [2]; at 33.0 µM -5% | [2]; at 100.0 µM -3% | [3]; at 1.2 µM 3% | [3]; at 3.7 µM 0% | [3]; at 11.0 µM 6% | [4]; at 1.2 µM 5% | [4]; at 3.7 µM 10% | [4]; [16] 24% | [4]; at 11.0 µM 12% | [4]; at 33.0 µM 23% | [4]; [17] 48% | [4]; at 50.0 µM 10.7% | [5]; at 1.2 µM 6% | [5]; at 3.7 µM 10% | [5]; [16] 35% | [5]; at 11.0 µM 13% | [5]; at 33.0 µM 23% | [5]; [17] 63% | [5]; at 50.0 µM 34% | [6]; at 1.2 µM 4% | [6]; at 3.7 µM 8% | [6]; at 11.0 µM 11% | [6]; at 33.0 µM 13% | [6]; at 100.0 µM 69% | [7]; [16] 26% | [8]; at 1.2 µM 12% | [8]; at 3.7 µM 16% | [8]; at 11.0 µM 15% | [8]; at 33.0 µM 14% | [8]; at 100.0 µM 15% | [9]; [16] 27% | [9]; [17] 29% | [9]; at 50.0 µM 38.8% | [10]; at 1.2 µM 13% | [10]; at 3.7 µM 22% | [10]; [16] 52% | [10]; at 11.0 µM 32% | [10]; at 33.0 µM 45% | [11]; at 1.2 µM -1% | [11]; at 3.7 µM -2% | [11]; at 11.0 µM 3% | [12]; at 1.2 µM 1% | [12]; at 3.7 µM 2% | [12]; at 11.0 µM 6% | [12]; at 33.0 µM 62% | [13]; at 1.2 µM -1% | [13]; at 3.7 µM -2% | [13]; at 11.0 µM 13% | [14]; [16] 33% | [14]; [17] 54% | [14]; at 50.0 µM -41.8% | [15]; at 1.2 µM -1% | [15]; at 3.7 µM 0% | [15]; at 11.0 µM 2% | [15]; at 33.0 µM 5% | [15]; at 100.0 µM 56%
active: [1]; at 100.0 µM 78% | [3]; at 33.0 µM 78% | [3]; at 100.0 µM 99% | [4]; at 100.0 µM 81% | [5]; at 100.0 µM 95% | [7]; [17] 86% | [7]; at 50.0 µM 88.7% | [10]; [17] 83% | [10]; at 50.0 µM 73.8% | [10]; at 100.0 µM 99% | [11]; at 33.0 µM 86% | [11]; at 100.0 µM 99% | [12]; at 100.0 µM 98% | [13]; at 33.0 µM 89% | [13]; at 100.0 µM 99%

Cc1ccc(CCC2=CCCc3c2ccc2ccccc32)cc1
active: [10]; [17] 84%
inactive: [1]; at 1.2 µM -1% | [1]; at 3.7 µM -3% | [1]; at 11.0 µM 0% | [1]; at 33.0 µM 1% | [1]; at 100.0 µM 0% | [2]; at 1.2 µM -3% | [2]; at 3.7 µM -4% | [2]; at 11.0 µM -5% | [2]; at 33.0 µM -8% | [2]; at 100.0 µM -9% | [3]; at 1.2 µM -4% | [3]; at 3.7 µM -3% | [3]; at 11.0 µM -3% | [3]; at 33.0 µM -8% | [3]; at 100.0 µM -39% | [4]; at 1.2 µM -1% | [4]; at 3.7 µM -2% | [4]; [16] -7% | [4]; at 11.0 µM 0% | [4]; at 33.0 µM -1% | [4]; [17] -25% | [4]; at 50.0 µM 11.1% | [4]; at 100.0 µM 2% | [5]; at 1.2 µM -4% | [5]; at 3.7 µM -5% | [5]; [16] 44% | [5]; at 11.0 µM -5% | [5]; at 33.0 µM -4% | [5]; [17] 31% | [5]; at 50.0 µM 6.45% | [5]; at 100.0 µM 5% | [6]; at 1.2 µM -4% | [6]; at 3.7 µM -4% | [6]; at 11.0 µM 0% | [6]; at 33.0 µM 6% | [6]; at 100.0 µM 13% | [7]; [16] 5% | [7]; [17] 10% | [7]; at 50.0 µM 33% | [9]; [16] 6% | [9]; [17] -10% | [9]; at 50.0 µM 16.8% | [10]; at 1.2 µM -4% | [10]; at 3.7 µM -2% | [10]; [16] 63% | [10]; at 11.0 µM -4% | [10]; at 33.0 µM 5% | [10]; at 50.0 µM 33.8% | [10]; at 100.0 µM 15% | [11]; at 1.2 µM -3% | [11]; at 3.7 µM -5% | [11]; at 11.0 µM -5% | [11]; at 33.0 µM -8% | [11]; at 100.0 µM -8% | [12]; at 1.2 µM -3% | [12]; at 3.7 µM -4% | [12]; at 11.0 µM -4% | [12]; at 33.0 µM -1% | [12]; at 100.0 µM 4% | [13]; at 1.2 µM -5% | [13]; at 3.7 µM -4% | [13]; at 11.0 µM -1% | [13]; at 33.0 µM 0% | [13]; at 100.0 µM 3% | [14]; [16] 38% | [14]; [17] 16% | [14]; at 50.0 µM 16.9% | [15]; at 1.2 µM -4% | [15]; at 3.7 µM -1% | [15]; at 11.0 µM -2% | [15]; at 33.0 µM -2% | [15]; at 100.0 µM 2%
